{"source": "PubChem BioAssay (NCI)", "note": "About 83,000 compounds went through this panel and 20% of them were active in at least one assay; those are over-represented in the sample as a whole.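 Results are percent growth after 48 hours of single-concentration exposure. 100 means growth as in untreated cells, lower positive values show inhibition; negative values down to -100 show cell death.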 Unmarked numbers belong to inactive results. The source made the active and inactive calls. Rule for the calls: active = growth percent below 10; inactive = the rest.", "data": [{"system": "SW-620 colon", "assay": "NCI-60 one-dose screen, 48 h (100 = growth as untreated, 0 = no growth, -100 = all killed)", "details": "10 µM unless noted", "values": [{"smiles": "Fc1cccc(CNc2nc(SCCN3CCOCC3)nc3c2cnn3CC(Cl)c2ccc(Br)cc2)c1", "note": "(stereo not given)", "growth": "-38.2% (active)"}, {"smiles": "O=C(Nc1nc2ccc([N+](=O)[O-])cc2s1)Nc1ccc(Cl)cc1Cl", "growth": "75.9%"}, {"smiles": "Nc1nnc(CS(=O)(=O)c2ccccc2)s1", "growth": "108%"}, {"smiles": "CCCCCCCCc1ccc(C(=O)Nc2ccc(C)cc2C(=O)O)cc1", "growth": "103%"}, {"smiles": "COc1ccc2c(c1)c(-c1cc(N)n3nc(-c4c[nH]c5ccccc45)cc3n1)cn2C", "growth": "-89.5% (active)"}, {"smiles": "Clc1ccc(CNc2nc(SCCN3CCOCC3)nc3c2cnn3CC(Cl)c2ccc(Br)cc2)cc1", "note": "(stereo not given)", "growth": "19.2%"}, {"smiles": "CCC(=O)c1cc(C(=O)OC)c2ccc3c4ccccc4ccc3n12", "growth": "84.4%"}, {"smiles": "Nc1cc(-c2c[nH]c3ccc(Cl)cc23)nc2cc(-c3c[nH]c4ccccc34)nn12", "growth": "-79.6% (active)"}, {"smiles": "CCCCNc1ccc2c3c(cccc13)C(=O)N(NCC(O)COc1ccc3c(C)cc(=O)oc3c1)C2=O", "note": "(stereo not given)", "growth": "93.1%"}, {"smiles": "O=C(OCCOCCO)N(c1cccc(Br)c1)c1nc(SCCN2CCOCC2)nc2c1cnn2CC(Cl)c1ccc(Br)cc1", "note": "(stereo not given)", "growth": "17.8%"}, {"smiles": "CCN1C(=O)N(CC)C2NNC(Sc3c(C(=O)O)c4ccccc4n(CC(C)C)c3=O)=NC21", "note": "(stereo not given)", "growth": "30.5%"}, {"smiles": "CCN1C(=O)N(CC)C2NNC(Sc3c(C(=O)O)c4ccccc4n(CCC(C)C)c3=O)=NC21", "note": "(stereo not given)", "growth": "28.4%"}, {"smiles": "COc1ccc(C(=O)c2cc(C(C)=O)c3c(C)cc(C)cn23)cc1", "growth": "82.2%"}, {"smiles": "O=C(N/N=C/c1ccc(Cl)cc1)c1ccc(OCc2nc3ccc(Cl)cc3[nH]2)cc1", "growth": "-40.3% (active)"}, {"smiles": "COC(=O)c1cc(C(=O)C(Br)Br)n2c1ccc1c3ccccc3ccc12", "growth": "45.2%"}, {"smiles": "O=C(Nc1nc2ccccc2s1)Nc1ccccc1Cl", "growth": "96.8%"}, {"smiles": "Oc1ccc(Cl)c(Nc2ncnc3c2cnn3CC(Cl)c2ccc(Br)cc2)c1", "note": "(stereo not given)", "growth": "67.1%"}, {"smiles": "ClC(Cn1ncc2c(Nc3cccc(Br)c3)nc(SCCN3CCOCC3)nc21)c1ccc(Br)cc1", "note": "(stereo not given)", "growth": "-32.1% (active)"}, {"smiles": "Nc1cc(-c2c[nH]c3ccc(F)cc23)nc2cc(-c3c[nH]c4ccccc34)nn12", "growth": "-66.1% (active)"}, {"smiles": "O=C1Nc2cc(-c3ccc(NS(=O)(=O)c4ccc(F)c(Cl)c4)cc3)ccc2/C1=C/c1ccc[nH]1", "growth": "33.9%"}, {"smiles": "O=C1CCC(N2C(=O)c3cccc(NCCOCCOCCOCCC(=O)NCCCC(=O)NC(c4ccc5c(c4)OCO5)c4cc(Cl)c5cccnc5c4O)c3C2=O)C(=O)C1", "note": "(stereo not given)", "growth": "39%"}, {"smiles": "Cn1cc(-c2cc3nc(-c4c[nH]c5ccccc45)cc(N)n3n2)c2ccccc21", "growth": "-77.1% (active)"}, {"smiles": "CN1C(=O)C(O)(CC(=O)c2cc3ccccc3oc2=O)c2ccccc21", "note": "(stereo not given)", "growth": "101%"}, {"smiles": "COc1ccc(Nc2nnc(-c3c[nH]c4ccccc34)o2)cc1", "growth": "93%"}, {"smiles": "Cc1cccc(C)c1Nc1nnc(-c2c[nH]c3ccccc23)o1", "growth": "99.5%"}, {"smiles": "Cc1ccc(O)cc1Nc1nc(SCCN2CCOCC2)nc2c1cnn2CC(Cl)c1ccc(Br)cc1", "note": "(stereo not given)", "growth": "32.9%"}, {"smiles": "Fc1ccccc1CNc1nc(SCCN2CCOCC2)nc2c1cnn2CC(Cl)c1ccc(Br)cc1", "note": "(stereo not given)", "growth": "-51% (active)"}, {"smiles": "COC(=O)c1cc(C(=O)CBr)n2c1ccc1c3ccccc3ccc12", "growth": "55.4%"}, {"smiles": "Oc1ccc(F)c(Nc2nc(SCCN3CCOCC3)nc3c2cnn3CC(Cl)c2ccc(Br)cc2)c1", "note": "(stereo not given)", "growth": "29.3%"}, {"smiles": "COC(=O)c1c(C(=O)OC)c2ccc3c4ccccc4ccc3n2c1C(=O)C(C)Br", "note": "(stereo not given)", "growth": "9.86% (active)"}, {"smiles": "Cc1nn(-c2ccccc2)c2nc(C)n(C(=O)N/N=C/c3cccc([N+](=O)[O-])c3)c(=O)c12", "growth": "103%"}, {"smiles": "COc1c2c(c(Br)c3c1C(CCc1ccccc1)N(C)CC3)OCO2", "note": "(stereo not given)", "growth": "11.9%"}, {"smiles": "COc1ccc2[nH]cc(-c3cc(N)n4nc(-c5c[nH]c6ccccc56)cc4n3)c2c1", "growth": "-70.4% (active)"}, {"smiles": "CC(C)(C)C(=O)C1CC(C#N)=C2C=Cc3c(ccc4ccccc34)N21", "note": "(stereo not given)", "growth": "102%"}, {"smiles": "Oc1ccc(Cl)c(Nc2nc(SCCN3CCOCC3)nc3c2cnn3CC(Cl)c2ccc(Br)cc2)c1", "note": "(stereo not given)", "growth": "30.4%"}, {"smiles": "Fc1ccc(F)c(CNc2nc(SCCN3CCOCC3)nc3c2cnn3CC(Cl)c2ccc(Br)cc2)c1", "note": "(stereo not given)", "growth": "-3.05% (active)"}, {"smiles": "CN1CCN(C(=O)Oc2cc3c(c4ccccc24)[C@H](CCl)CN3C(=O)c2cc3cc(OCCCN4CCC4)ccc3[nH]2)[C@H]2CSSC[C@H]21", "growth": "4.18% (active)"}, {"smiles": "Nc1nc(-c2ccccc2)c(N=Nc2ccc(Cl)cc2Cl)s1", "growth": "-59.7% (active)"}]}, {"system": "MCF7 breast", "assay": "NCI-60 one-dose screen, 48 h (100 = growth as untreated, 0 = no growth, -100 = all killed)", "details": "10 µM unless noted", "values": [{"smiles": "Fc1cccc(CNc2nc(SCCN3CCOCC3)nc3c2cnn3CC(Cl)c2ccc(Br)cc2)c1", "note": "(stereo not given)", "growth": "7.42% (active)"}, {"smiles": "O=C(Nc1nc2ccc([N+](=O)[O-])cc2s1)Nc1ccc(Cl)cc1Cl", "growth": "36%"}, {"smiles": "Nc1nnc(CS(=O)(=O)c2ccccc2)s1", "growth": "101%"}, {"smiles": "CCCCCCCCc1ccc(C(=O)Nc2ccc(C)cc2C(=O)O)cc1", "growth": "85.2%"}, {"smiles": "COc1ccc2c(c1)c(-c1cc(N)n3nc(-c4c[nH]c5ccccc45)cc3n1)cn2C", "growth": "-72% (active)"}, {"smiles": "Clc1ccc(CNc2nc(SCCN3CCOCC3)nc3c2cnn3CC(Cl)c2ccc(Br)cc2)cc1", "note": "(stereo not given)", "growth": "10.1%"}, {"smiles": "CCC(=O)c1cc(C(=O)OC)c2ccc3c4ccccc4ccc3n12", "growth": "80.5%"}, {"smiles": "Nc1cc(-c2c[nH]c3ccc(Cl)cc23)nc2cc(-c3c[nH]c4ccccc34)nn12", "growth": "-68.3% (active)"}, {"smiles": "CCCCNc1ccc2c3c(cccc13)C(=O)N(NCC(O)COc1ccc3c(C)cc(=O)oc3c1)C2=O", "note": "(stereo not given)", "growth": "64.6%"}, {"smiles": "O=C(OCCOCCO)N(c1cccc(Br)c1)c1nc(SCCN2CCOCC2)nc2c1cnn2CC(Cl)c1ccc(Br)cc1", "note": "(stereo not given)", "growth": "4.77% (active)"}, {"smiles": "CCN1C(=O)N(CC)C2NNC(Sc3c(C(=O)O)c4ccccc4n(CC(C)C)c3=O)=NC21", "note": "(stereo not given)", "growth": "8.53% (active)"}, {"smiles": "CCN1C(=O)N(CC)C2NNC(Sc3c(C(=O)O)c4ccccc4n(CCC(C)C)c3=O)=NC21", "note": "(stereo not given)", "growth": "9.16% (active)"}, {"smiles": "COc1ccc(C(=O)c2cc(C(C)=O)c3c(C)cc(C)cn23)cc1", "growth": "35.2%"}, {"smiles": "O=C(N/N=C/c1ccc(Cl)cc1)c1ccc(OCc2nc3ccc(Cl)cc3[nH]2)cc1", "growth": "-21.7% (active)"}, {"smiles": "COC(=O)c1cc(C(=O)C(Br)Br)n2c1ccc1c3ccccc3ccc12", "growth": "5.77% (active)"}, {"smiles": "O=C(Nc1nc2ccccc2s1)Nc1ccccc1Cl", "growth": "69%"}, {"smiles": "Oc1ccc(Cl)c(Nc2ncnc3c2cnn3CC(Cl)c2ccc(Br)cc2)c1", "note": "(stereo not given)", "growth": "49.7%"}, {"smiles": "ClC(Cn1ncc2c(Nc3cccc(Br)c3)nc(SCCN3CCOCC3)nc21)c1ccc(Br)cc1", "note": "(stereo not given)", "growth": "-5.44% (active)"}, {"smiles": "Nc1cc(-c2c[nH]c3ccc(F)cc23)nc2cc(-c3c[nH]c4ccccc34)nn12", "growth": "-22.9% (active)"}, {"smiles": "O=C1CCC(N2C(=O)c3cccc(NCCOCCOCCOCCC(=O)NCCCC(=O)NC(c4ccc5c(c4)OCO5)c4cc(Cl)c5cccnc5c4O)c3C2=O)C(=O)C1", "note": "(stereo not given)", "growth": "10.9%"}, {"smiles": "Cn1cc(-c2cc3nc(-c4c[nH]c5ccccc45)cc(N)n3n2)c2ccccc21", "growth": "-67.4% (active)"}, {"smiles": "CN1C(=O)C(O)(CC(=O)c2cc3ccccc3oc2=O)c2ccccc21", "note": "(stereo not given)", "growth": "67.1%"}, {"smiles": "COc1ccc(Nc2nnc(-c3c[nH]c4ccccc34)o2)cc1", "growth": "58.6%"}, {"smiles": "Cc1cccc(C)c1Nc1nnc(-c2c[nH]c3ccccc23)o1", "growth": "83.4%"}, {"smiles": "Cc1ccc(O)cc1Nc1nc(SCCN2CCOCC2)nc2c1cnn2CC(Cl)c1ccc(Br)cc1", "note": "(stereo not given)", "growth": "5.88% (active)"}, {"smiles": "Fc1ccccc1CNc1nc(SCCN2CCOCC2)nc2c1cnn2CC(Cl)c1ccc(Br)cc1", "note": "(stereo not given)", "growth": "21.3%"}, {"smiles": "COC(=O)c1cc(C(=O)CBr)n2c1ccc1c3ccccc3ccc12", "growth": "6.75% (active)"}, {"smiles": "Oc1ccc(F)c(Nc2nc(SCCN3CCOCC3)nc3c2cnn3CC(Cl)c2ccc(Br)cc2)c1", "note": "(stereo not given)", "growth": "7.39% (active)"}, {"smiles": "COC(=O)c1c(C(=O)OC)c2ccc3c4ccccc4ccc3n2c1C(=O)C(C)Br", "note": "(stereo not given)", "growth": "6.04% (active)"}, {"smiles": "Cc1nn(-c2ccccc2)c2nc(C)n(C(=O)N/N=C/c3cccc([N+](=O)[O-])c3)c(=O)c12", "growth": "77.1%"}, {"smiles": "COc1c2c(c(Br)c3c1C(CCc1ccccc1)N(C)CC3)OCO2", "note": "(stereo not given)", "growth": "18.6%"}, {"smiles": "COc1ccc2[nH]cc(-c3cc(N)n4nc(-c5c[nH]c6ccccc56)cc4n3)c2c1", "growth": "-81.6% (active)"}, {"smiles": "CC(C)(C)C(=O)C1CC(C#N)=C2C=Cc3c(ccc4ccccc34)N21", "note": "(stereo not given)", "growth": "63%"}, {"smiles": "Oc1ccc(Cl)c(Nc2nc(SCCN3CCOCC3)nc3c2cnn3CC(Cl)c2ccc(Br)cc2)c1", "note": "(stereo not given)", "growth": "5.55% (active)"}, {"smiles": "Fc1ccc(F)c(CNc2nc(SCCN3CCOCC3)nc3c2cnn3CC(Cl)c2ccc(Br)cc2)c1", "note": "(stereo not given)", "growth": "2.55% (active)"}, {"smiles": "CN1CCN(C(=O)Oc2cc3c(c4ccccc24)[C@H](CCl)CN3C(=O)c2cc3cc(OCCCN4CCC4)ccc3[nH]2)[C@H]2CSSC[C@H]21", "growth": "3.7% (active)"}, {"smiles": "Nc1nc(-c2ccccc2)c(N=Nc2ccc(Cl)cc2Cl)s1", "growth": "-28.9% (active)"}]}]}
